This passage reports relative cell viability results from the supplement of paper PMC10670038.

Each structure is given as a SMILES string. Where a name gives a salt, the structure may show the parent alone. ± gives the standard deviation of the averaged measurements. The full ranking holds about 2,000 compounds; the median of “relative cell viability vs DMSO, compound alone” is about 1.1, and the lowest 2% start at about 0.29. Only a selection was taken, and the lowest values are over-represented in it overall.

The subject of this assay is TE10. The assay can be described thus: relative cell viability vs DMSO, compound alone (fraction); TE10 is an esophageal squamous carcinoma line; higher = less cytotoxic. The conditions noted are these: 2 µM; 48 h. How it is done: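 TE10 ESCC cells (1,000/well, 384-well plates) were treated with Selleck bioactive library compounds at 2 uM alone for 48 h. Viability was read by CellTiter-Glo and expressed relative to DMSO wells. Two technical replicates (A, B).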
As for `C[C@@H]1CC[C@@]2(OC1)O[C@H]1C[C@H]3[C@@H]4CC=C5C[C@@H](O[C@@H]6O[C@H](CO)[C@@H](O[C@@H]7O[C@@H](C)[C@H](O)[C@@H](O)[C@H]7O)[C@H](O)[C@H]6O[C@@H]6O[C@@H](C)[C@H](O)[C@@H](O)[C@H]6O)CC[C@]5(C)[C@H]4CC[C@]3(C)[C@H]1[C@@H]2C` [Dioscin], the relative cell viability is 0.189 ± 0.051. Regarding `O=[N+]([O-])C=Cc1ccc2c(c1)OCO2` [MNS (3,4-Methylenedioxy-β-nitrostyrene, MDBN)], the relative cell viability was determined as 0.742 ± 0.054. The compound `CN1C2CC(O)CC1C1OC12` (stereo not given) [Scopine] came in with a relative cell viability of 0.808 ± 0.14. In the case of `CC1=C(O)C(=O)C=C2C1=CC=C1[C@@]2(C)CC[C@@]2(C)[C@@H]3C[C@](C)(C(=O)O)CC[C@]3(C)CC[C@]12C` [Celastrol], the relative cell viability came to 0.306 ± 0.0087. The compound `O=S(=O)(F)Cc1ccccc1` registered a relative cell viability of 0.978 ± 0.021. The compound `Cc1cc(C(C#N)c2ccc(Cl)cc2)c(Cl)cc1NC(=O)c1cc(I)cc(I)c1O` (stereo not given) [Closantel] had a relative cell viability of 1.12 ± 0.019.

As to `Cc1c(Cl)c(OCC(=O)N2CCN(C)CC2)nc2sc(C(=O)NC3CC3)c(N)c12`, the relative cell viability came out at 1.04 ± 0.019. Turning to `O=C1CCC[C@@H]2[C@H]3CCCN4CCC[C@@H](CN12)[C@@H]34` [(+)-Matrine], the relative cell viability stood at 1.1 ± 0.059.

Turning to `CC(C)=CCC[C@]1(C)C=Cc2c(O)c3c(c(CC=C(C)C)c2O1)O[C@]12C(=C[C@@H]4C[C@H]1C(C)(C)O[C@@]2(C/C=C(/C)C(=O)O)C4=O)C3=O` [Gambogic Acid], the relative cell viability is 0.0673 ± 0.0049. `O=C(O)CCCc1ccc(N(CCCl)CCCl)cc1` [Chloroambucil] gave a relative cell viability of 1.14 ± 0.012. In turn, `C=CC[C@]1(O)CC[C@H]2[C@@H]3CCC4=CC(=O)CCC4=C3C=C[C@@]21C` [Altrenogest] registered a relative cell viability of 1.115 ± 0.0019. The result for `Cc1c(N)nc(C(CC(N)=O)NCC(N)C(N)=O)nc1C(=O)NC(C(=O)NC(C)C(O)C(C)C(=O)NC(C(=O)NCCc1nc(-c2nc(C(=O)NCCC[S+](C)C)cs2)cs1)C(C)O)C(O[C@@H]1O[C@@H](CO)[C@@H](O)[C@H](O)[C@@H]1O[C@H]1O[C@H](CO)[C@@H](O)[C@H](OC(N)=O)[C@@H]1O)c1cnc[nH]1` (stereo not given in full) [Bleomycin Sulfate] reads 0.856 ± 0.038; that for `C[C@H]1CCC/C=C/[C@@H]2C[C@H](O)C[C@H]2[C@H](O)/C=C/C(=O)O1` [Brefeldin A], 0.2497 ± 0.0017. As to `Cc1sc2c(c1C)C(c1ccc(Cl)cc1)=NC(CC(N)=O)c1nnc(C)n1-2` (stereo not given), the relative cell viability stood at 0.954 ± 0.053. Regarding `Cc1sc2c(c1C)C(c1ccc(Cl)cc1)=N[C@@H](CC(=O)OC(C)(C)C)c1nnc(C)n1-2`, the relative cell viability turned out to be 0.9008 ± 0.0079.
